Measured values taken from PubChem BioAssay AID652142 (Molecular Libraries Program, Specialized Chemistry Center, …, 2013).
Fewer than 10 of roughly 2,400 compounds were called active. The rule behind the calls is not given here. The list is a sample of the results.

Each compound was assayed against Rac GTPase-activating protein 1 (Homo sapiens) (UniProt Q9H0H5) (assay: inhibition of MgcRacGAP-stimulated Rac1 GTP hydrolysis – biochemical, inorganic phosphate detection, orthogonal assay, confirmation (AID 652142)). Conditions: MgcRacGAP/Rac1F28L GTP hydrolysis, Biomol green phosphate; hits give high values.
Rac GTPase-activating protein 1 (Homo sapiens), sequence (Q9H0H5 whole entry, looked up): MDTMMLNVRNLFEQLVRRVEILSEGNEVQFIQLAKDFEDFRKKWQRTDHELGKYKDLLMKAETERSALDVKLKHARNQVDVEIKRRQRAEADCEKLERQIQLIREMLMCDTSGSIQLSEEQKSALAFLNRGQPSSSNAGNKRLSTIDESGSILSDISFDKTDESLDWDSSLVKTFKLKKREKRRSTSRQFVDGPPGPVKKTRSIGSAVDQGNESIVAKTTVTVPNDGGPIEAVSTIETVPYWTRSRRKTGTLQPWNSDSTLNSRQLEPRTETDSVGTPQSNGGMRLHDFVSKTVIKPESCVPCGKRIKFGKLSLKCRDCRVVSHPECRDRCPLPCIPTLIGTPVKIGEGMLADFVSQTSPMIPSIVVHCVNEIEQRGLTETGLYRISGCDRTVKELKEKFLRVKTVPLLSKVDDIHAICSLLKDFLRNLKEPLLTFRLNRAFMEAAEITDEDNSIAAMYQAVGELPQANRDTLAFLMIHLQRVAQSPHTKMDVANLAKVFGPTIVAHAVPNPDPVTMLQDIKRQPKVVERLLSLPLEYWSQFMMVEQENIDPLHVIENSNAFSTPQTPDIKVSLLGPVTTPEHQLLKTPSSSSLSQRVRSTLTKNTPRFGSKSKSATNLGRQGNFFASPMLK

inhibition, inactive:
Fc1ccc(CNc2ccc(N3CCN(Cc4ccccc4)CC3)cc2)cc1 7.97%, Cc1cc(SCC(=O)c2ccc(O)c(O)c2)nc2ccccc12 5.6%, COc1ccc(NC(=O)n2ncc3cc(Cl)ccc32)cc1OC 23.6%, COc1ccc(C(CNC(=O)c2cc3ccccc3cc2O)N2CCOCC2)cc1 (stereo unspecified) 18%, CC1CCCCN1Cc1c(O)ccc2c(=O)c(-c3nc4ccccc4s3)c(N)oc12 (stereo unspecified) 30.4%, CCN(CC)CCCC(C)NC(=O)c1c(NC(=O)c2ccccc2)sc2c1CCCC2 (stereo unspecified) 24.9%, CN(C)CCCN1c2ccc(O)cc2Sc2ccc(Cl)cc21 30.1%, COc1cc(/C=N/NC(=O)c2cccc(NC(=O)c3ccccc3C)c2)ccc1O 19.3%, C/C(=N\NC(=O)c1ccc(O)cc1)c1ccc2c(c1)Nc1ccccc1S2 28.2%, CCOc1cc(CNc2ccc(N3CCCCC3)cc2)cc(Br)c1OCC(=O)NC(C)(C)C 35.1%, Cc1cc(NS(=O)(=O)c2ccc(Nc3nc(-c4ccc(O)cc4)cs3)cc2)no1 23.8%, COC(=O)c1ccc(NC(=S)Nc2ccc(O)cc2)cc1 34.6%, C[C@H]1CCC/C=C/[C@@H]2C[C@H](O)C[C@H]2[C@H](O)[C@H](S(=O)c2ccc(O)cc2)CC(=O)O1 (stereo partly specified) 47.3%, Cc1[nH]nc(-c2ccc(O)c(C)c2O)c1-c1cnn(-c2ccccc2)c1 36.4%, Cn1c(=O)c2c([nH]c(=S)n2CCCc2ccccc2)n(C)c1=O 26.4%, Oc1ccc(N=Nc2ccccc2)cc1 8.73%, O=C1C=C(Nc2ccc(O)cc2)C(=O)c2ccccc21 25.1%, COc1cc(/C=N/Nc2nn3cnnc3c3ccccc23)ccc1O 26.4%, C/C(CC(=O)Nc1ccc(N(C)C)cc1)=N\NC(=O)c1ccc([N+](=O)[O-])cc1Cl 26.5%, COc1cc(/C=N/n2c(C3CCCCC3)n[nH]c2=S)ccc1O 27.2%, Cc1ccc(NC(=O)CN2CCN(C)CC2)cc1Br 26.9%, CCCCn1c(SCC(=O)c2ccc(O)c(O)c2)nc2ccsc2c1=O 27.5%, CCOC(=O)c1[nH]c2ccc(F)cc2c1NC(=O)c1ccccc1C(=O)O 22.6%, Cc1ccc(/C=N/Nc2ccc(Cl)c(C(=O)O)c2)s1 6.67%, O=C(c1cccnc1)N1CCN(Cc2cccc(Br)c2)CC1 26.8%, COc1ccc(N=C2NC(=O)/C(=C/c3ccc(O)c(OC)c3)S2)cc1 19.7%, Oc1ccc(-c2csc(-c3cccnc3)n2)c(O)c1 14.8%, Cc1nc(N)sc1-c1ccccc1 20.1%, COc1ccc(NC(=O)c2cc3ccc(O)cc3o/c2=N\O)cc1 17.5%, COc1cc(/C=N/NC(=S)Nc2cccc(S(=O)(=O)N(C)C)c2)ccc1O 20.1%, O=C(Nc1n[nH]c(=S)s1)c1ccco1 29.1%, CCc1nc(Nc2ccc(O)cc2)c2oc3ccccc3c2n1 27.8%, CCCCCC(=O)Nc1cc(S(=O)(=O)O)cc2cc(S(=O)(=O)O)cc(O)c12 64.8%, CCOc1ccc(/C=N/NC(=O)NC23CC4CC(CC(C4)C2)C3)cc1O 17.5%, CCn1c(C)nc2cc(C(=O)N/N=C/c3ccc(O)cc3)ccc21 22.6%, COc1ccc(Oc2c(-c3ccc(O)cc3O)n[nH]c2C)cc1 9.67%, C=C(CN(C)C)C(=O)c1cc(OC)c(OC)cc1OC 6.42%, CCn1c(=O)c(C(=O)CN(C)Cc2cccc(OC)c2OC)c(N)n(Cc2ccccc2)c1=O 35.9%, CCOc1ccc2c(ccc(/C=C/c3cc(C)c4cccnc4c3O)[n+]2C)c1 66.1%, CN(C)c1ccc(NC(=O)c2sc(SCC(=O)Nc3nccs3)nc2N)cc1 29.2%, Cc1ccc(NCCN(C)C)c2c(=O)c3cc(O)ccc3sc12 31.1%, C(=N\Nc1nc2ccccc2[nH]1)/c1c[nH]c2ccccc12 4.59%, COc1cc2c(cc1NC(=S)Nc1cccc3ccccc13)oc1ccccc12 21.3%, NS(=O)(=O)c1ccc(Nc2nc(-c3ccc(O)cc3O)cs2)cc1 24.5%, Cc1cc(=O)[nH]c2c(N=Nc3ccc(O)cc3)c(N)nn12 34.3%, CSCCOC(=O)C1=C(C)Nc2ccc(C)cc2S1 29.3%, OCC1CCCN(C(=S)Nc2ccc(Nc3ccccc3)cc2)C1 (stereo unspecified) 34.4%, COc1cc2c(cc1NC(=S)Nc1cccc(C(F)(F)F)c1)oc1ccccc12 8.84%, COc1cc(/C=N/n2c(-c3cc(C)[nH]n3)n[nH]c2=S)cc(OC)c1OC 1.28%, CCN(CC)c1ccc(C(=C2C=CC(=[N+](CC)CC)C=C2)c2ccc(N(CC)CC)cc2)cc1 90%, COc1cc(C=NNC(=O)c2ccccc2-n2cccc2)ccc1O 22%, COc1cc2c(cc1OC)C1(CCCC1)C(N)=C2C#N 18.7%, CC1CC(=O)N(c2ccc(NCCc3ccc(O)cc3)c([N+](=O)[O-])c2)C1=O (stereo unspecified) 29.1%, CCN1C(=O)/C(=C2/C=Cc3cc(C)ccc3N2CC)N(C)C1=S 23%, O=C(O)c1c2c(nc3ccccc13)/C(=C/c1ccc(O)cc1)CCC2 19.3%, CN(C)c1ccc(NC2=C(Cl)C(=O)c3ccccc3C2=O)cc1 22%, Cc1ccc(/C(N)=N/OC(=O)N2c3ccccc3Sc3ccccc32)cc1 23.7%, Oc1ccc(Nc2ncnc3ccccc23)cc1 20.3%, CN1/C(=C\C=N\NC(=O)c2ccc(O)cc2)C(C)(C)c2ccccc21 22.5%, O=C(Cn1c(C(=O)NCC2CCCO2)cc2sccc21)c1ccccc1 (stereo unspecified) 18.4%, Cc1ccc(NC(=O)CCNCc2ccco2)cc1S(=O)(=O)N(C)C 33.8%, CC(NCc1ccc(S(N)(=O)=O)cc1)C(=O)N1c2ccccc2CC1C (stereo unspecified) 13.9%, O=C(C1=C(O)C(=O)N(c2nc3ccc(Cl)cc3s2)C1c1ccco1)c1ccco1 (stereo unspecified) 28.7%, C/C(=N\NC(=O)c1ccccc1F)c1ccc2c(c1)Nc1ccccc1S2 20.8%, COc1cc(/C=C2\C(=O)N(C)C(=S)N2C)ccc1O 9.53%, COc1ccc(NC(=O)c2ccc(NC(=O)CN3CCN(c4ccc(O)cc4)CC3)cc2)cc1 18.8%, CN(C)CCNc1ccc(CO)c2oc3ccc(O)cc3c(=O)c12 14.8%, CN(C)c1ccc(/C=C/c2ccc3ccccc3[n+]2C)cc1 41%, Oc1ccc(/C=C/c2ccc3ccccc3n2)cc1 35.5%, O=C1/C(=C\c2ccc(O)cc2)SC(=S)N1/N=C/c1ccc(O)cc1 13.5%, COc1ccccc1C(=O)N1CCN(Cc2cccnc2)CC1 19.7%, CN(C)c1ccc(/C=C2/C[N+](C)(C)C/C(=C/c3ccc(N(C)C)cc3)C2=O)cc1 25.4%, Cc1cc(O)ccc1NC(=O)c1ccccc1 36%, Cc1cc(C)c2nc(C)cc(N/N=C/c3ccc(O)cc3)c2c1 41.9%, COc1cc(/C=C2\SC(=S)N(Nc3ccccc3)C2=O)ccc1O 19.2%, O=C(Oc1ccc(N(C(=O)c2ccncc2)S(=O)(=O)c2cccs2)cc1)c1ccncc1 26.2%, CCOc1cc(/C=C2\C(=O)N(CCc3ccc(OC)c(OC)c3)C(C)=C2C(=O)OC)ccc1O 20.6%, O=C(CN1CCN(c2ccc(O)cc2)CC1)NCC(=O)Nc1ccc(F)c(F)c1F 24.8%, O=C(COc1ccccc1C(=O)N/N=C\c1ccc(O)c(O)c1)N/N=C/c1ccc(O)c(O)c1 8.94%, COc1ccc(NC2CCCN(C(=O)c3ccc4[nH]c(C)c(C)c4c3)C2)cc1 (stereo unspecified) 17.9%, COc1cc(/C=N/NC(=O)CCn2c3ccccc3c3ccccc32)ccc1O 21%, COCCCNC1=C(C#N)C(=O)NC(c2cccs2)S1 (stereo unspecified) 40.4%, CN(C)CCNc1ccc(CO)c2sc3ccc(O)cc3c(=O)c12 12.6%, NC(CSS(=O)(=O)O)=NCCC12CC3CC(CC(O)(C3)C1)C2 34.4%, C=CCn1c(SCC(=O)Nc2ccc(N(C)C)cc2)nnc1-c1cccc(C)c1 15.5%, CCOc1cc(-c2nc3ccccc3s2)ccc1O 30.1%, Oc1ccc(/C=N/Nc2nn3cnnc3c3ccccc23)cc1 25.8%, Oc1ccc(/C=N/n2c(-c3ccco3)csc2=Nc2cccnc2)c(O)c1 23.8%, Cc1ccc(S(=O)(=O)c2cc(Nc3ccccc3)ccc2O)cc1 11.6%, Cc1cc(C)n(CC(O)CN2c3ccccc3Sc3ccccc32)n1 (stereo unspecified) 32.2%, CC(C)C1=Nc2cccc3cccc(c23)N1 22.3%, COc1nc(Nc2ccc(O)cc2)nc(OC(C(F)(F)F)C(F)(F)F)n1 18.1%, Clc1cccc(N/N=C/c2ccc(N3CCOCC3)s2)c1 29.3%, CCOC(=O)C1CCN(Cc2cn[nH]c2-c2ccccc2)CC1 27.9%, CCOc1cc(/C=N/NC(=O)Nc2ccccc2)ccc1O 23.6%, CCOc1cc(/C=C(\C#N)c2[nH]nc(N)c2C#N)ccc1O 29.6%, Cc1cc(-c2ccccc2)nc(N/N=C/c2ccc(O)cc2)n1 18.1%, CCOC(=O)C1=C(C)Nc2ccccc2S1 35.2%, C=CCOc1ccccc1CN1CCCN(C)CC1 22.3%, CCOc1cc(/C=C(\C#N)C(=O)NCC2CCCO2)ccc1O (stereo unspecified) 23.9%, CN1C(=O)NC(c2ccc(O)cc2)C2=C1CN(c1ccc(O)cc1)C2=O (stereo unspecified) 24.1%, Cc1ccnc(Nc2nc(-c3ccc(O)c(O)c3)cs2)c1 23.8%, CCOC(=O)c1nc(Nc2ccc(Nc3ccccc3)cc2)c2ccccc2n1 32%, Oc1ccc(NC(=S)N=Nc2c(O)[nH]c3ccc(Br)cc23)cc1 26.7%, CCOC(=O)c1[nH]c2ccccc2c1NC(=S)Nc1cccc(C)c1C 18.1%, CCN(CC)c1ccc(C(=C2C=CC(=[N+](CC)CC)C=C2)c2ccccc2)cc1 28%, CC(C)N=c1scc(-c2ccco2)n1/N=C/c1ccc(O)c(O)c1 27.8%, O=C1CSC(=S)N1Nc1ccccc1 17.3%, CCc1cc(-c2n[nH]c(CCC(=O)O)c2-c2nc3ccccc3n2C)c(O)cc1O 30.8%, Nc1nc(=S)c2[nH]c(=S)[nH]c2[nH]1 35.5%, CC(C(=O)NCC(=O)Nc1ccc(F)c(F)c1F)N1CCN(c2ccc(O)cc2)CC1 (stereo unspecified) 20.8%
